TGFb SMAD3 inh: TGF-b pathway inhibition; HepG2 CAGA-GFP TGF-b/SMAD3 reporter, GFP fluorescence, 18 h; TGF-beta stimulated, 500 pg/mL final; AID 588855; 410,000 tested, 1.2% active; Potency, µM (highest dose often 46.1 µM), inactives show at the highest dose activity, negative = inhibition, usual class: inhibitors; note: % is set by controls: 0 for no effect and ±100 for the full control effect; nearly all actives have a fitted effect of over 65% in size
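Using HEPG2 CAGA-GFP reporter cells at 1000 cells/well, we pinned test compounds, stimulated with recombinant TGF-beta (500 pg/mL final) and measured total well GFP after 18 h.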
HepG2 viability: kills HepG2 cells in TGF-b inhibitor counter-screen | 410,000 tested, 0.76% active | HepG2 CAGA-GFP viability, ATP luminescence, 18 h | Potency, µM (titrated, usually from 46.1 µM), inactives show at the highest dose activity change, negative = cytotoxicity, hits mostly cytotoxic
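HepG2 CAGA-GFP cells (1000/well, DMEM with 1% FBS) received compound, then TGF-beta at 500 pg/mL final, and were incubated 18 hours at 37 degrees C. Viability was read by CellTiter-Glo luminescence. Media-only wells were set as complete cell-killing and DMSO as no toxicity.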
ATXN viability: cell viability loss in ATXN counter-screen; S2 cells (HEK-293 line with an ATXN2-luciferase reporter) viability, CellTiter-Fluor protease fluorescence, 24 h; Potency, µM (doses to about 56.7 µM), hits mostly cytotoxic; 400,000 tested, 0.49% active; note: nearly all actives have a fitted effect of over 40% in size
RORgamma inh: inhibitors of mouse ROR gamma transcriptional activity. P51450. Drosophila S2 Gal4-RORgamma UAS-luciferase reporter, 20 h. Potency, µM (titrated, usually from 53.6 µM), inactives show at the top dose activity change, negative = inhibition, hits mostly inhibitors. 310,000 tested, 5.4% active. AID 2551; note: % is set by controls: 0 for no effect and ±100 for the full control effect; nearly all actives have a fitted effect of over 60% in size
Target sequence (P51450 whole entry, looked up, the tested form may be a part): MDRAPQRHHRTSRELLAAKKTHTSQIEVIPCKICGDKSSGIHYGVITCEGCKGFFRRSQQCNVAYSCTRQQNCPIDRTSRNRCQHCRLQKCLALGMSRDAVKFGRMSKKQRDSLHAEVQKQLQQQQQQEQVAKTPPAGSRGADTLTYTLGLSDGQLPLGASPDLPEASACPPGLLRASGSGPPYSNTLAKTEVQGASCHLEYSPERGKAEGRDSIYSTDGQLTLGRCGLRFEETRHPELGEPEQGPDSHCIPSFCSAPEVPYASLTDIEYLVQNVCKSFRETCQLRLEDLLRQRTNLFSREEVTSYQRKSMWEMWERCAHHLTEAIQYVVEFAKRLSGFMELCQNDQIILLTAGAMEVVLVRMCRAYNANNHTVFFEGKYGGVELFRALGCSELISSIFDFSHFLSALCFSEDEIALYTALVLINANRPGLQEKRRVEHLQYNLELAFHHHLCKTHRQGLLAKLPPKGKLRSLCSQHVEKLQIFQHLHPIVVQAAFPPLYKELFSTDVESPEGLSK
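Luciferase reporter read in Schneider cells carrying Gal4-RORγ (mouse) and UAS-Photinus luciferase; cells given compound 1 h before 700 uM copper sulfate induction, then incubated 20 h at ambient temperature.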
VP16 counter: inhibits Gal4-VP16 luciferase reporter, ROR gamma counter-screen; Drosophila S2 Gal4-VP16 UAS-luciferase, luminescence, 20 h; Potency, µM (titrated, usually from 53.6 µM), for inactives: at the highest dose activity, negative = inhibition, most hits filed as inhibitors; 310,000 tested, 3.5% active;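 note: Gal4-VP16 expression switched on by copper sulfate through the metallothionein promoter; % is set by controls: 0 for no effect and ±100 for the full control effect; nearly all actives have a fitted effect of over 50% in size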
ATXN2 expr inh: ATXN2 expression inhibition. HEK-293 ATXN2-luciferase reporter, luminescence, 24 h. Potency, µM (highest dose often 57 µM), inactives show top-dose activity change, negative = inhibition, most hits filed as inhibitors. 360,000 tested, 0.72% active; note: % is set by controls: 0 for no effect and ±100 for the full control effect; nearly all actives have a fitted effect of over 55% in size
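ATXN2-luciferase reporter cells (luciferase flanked by upstream and downstream ATXN2 gene portions) were treated 24 h at 37 °C with compounds at up to 57 uM. SteadyGlo luminescence gave expression; GF-AFC fluorescence gave viability.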
The depositor's hits bear a star; i = inactive; ? = inconclusive; . = no result given. These entries were drawn from the full list. Calls come from the whole dose curve; as a rule, active = well fitted curve in the direction sought with a large enough effect; inconclusive = small, poorly fitted or top-dose-only effect, or another doubt; inactive = no such curve, though single readings can be large; an effect the other way counts as inactive or inconclusive. Potency is the fitted concentration of half-maximal effect.

SMILES	TGFb SMAD3 inh	HepG2 viability	ATXN viability	RORgamma inh	VP16 counter	ATXN2 expr inh
CSCCC(c1nnnn1Cc1ccccc1)N1CCC2(CC1)C(=O)NCN2c1ccccc1 (centres undefined)	?	7.5%	?	.	.	-23.7%
CC(=O)OCC(N)C(=O)c1ccccc1 (centres undefined)	.	.	.	6.9%	2.3%	.
Cc1ccccc1C1=NCC(=S)Nc2ccc(Cl)cc21	6.5%	-12.0%	i	-13.2%	-34.7%	-12.2%
Cc1c(C(=O)c2cccc3ccccc23)c2cccc3c2n1[C@@H](CN1CCOCC1)CO3	.	.	.	-18.6%	-2.8%	.
OC(CNCc1ccccc1)c1ccc(Cl)cc1 (centres undefined)	1.2%	-12.5%	i	.	.	-11.3%
Clc1ccc2c(N3CCNCC3)ccnc2c1	2.0%	-0.8%	i	-11.0%	-12.3%	-10.4%
COC1(C)CC(c2ccccc2)c2c(c3ccccc3oc2=O)O1 (centres undefined)	.	.	.	25.6%	-3.1%	.
CC=CC(C)=CC(C)C(=O)CC(O)CC1CC(=O)NC(=O)C1 (centres undefined)	-24.8%	-0.6%	?	.	.	.
COc1ccc(CCNC(=O)CCc2c(C)nc3c(-c4ccc(F)cc4)c(C)nn3c2C)cc1OC	?	8.9%	i	.	.	8.4%
CC[C@]12C=CCN3CC[C@@]4(c5ccc(OC)cc5N(C)[C@H]4[C@@](O)(C(=O)OC)[C@@H]1OC(C)=O)C32 (some centres undefined)	.	.	.	32.0%	-5.9%	.
NC(=O)CF	.	.	.	-3.7%	3.4%	.
CCCCOCCOP(=O)(OCCOCCCC)OCCOCCCC	.	.	.	-0.5%	7.0%	.
CNC(=O)Oc1cccc2ccccc12	1.4%	-1.5%	i	2.3%	-6.6%	-6.9%
CCOc1ccc(CCNC(=O)c2cc3c(-c4cccc(OC)c4)nn(C)c3s2)cc1OCC	-23.2%	-23.5%	?	.	.	?
O=C(O)[C@@H](O)[C@H](O)C(=O)O	0.8%	-17.1%	i	.	.	-0.7%
NCCNC[C@@H](N)CCCN=C(N)N[N+](=O)[O-]	.	.	.	-5.7%	-10.6%	.

Screening results (PubChem BioAssay)
